This is a sample that favours compounds with a hit; in the whole collection about 3.2% have one here.
CHT block: inhibitors of human choline transporter CHT; Q9GZV3; CHT-expressing cells, membrane potential dye, choline response; hits give low values; B-score at 10 µM; hit rate 0.86% among 310,000; AID 488975;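 active means B-score over 3 SD under the library average, and starting fluorescence ratio not unusually high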;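 further: choline stimulus applied at its EC90 after an EC20 pre-addition; B-score computed on integrated fluorescence ratio after choline addition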
CHT allo act: allosterically activates the human high affinity choline transporter; Q9GZV3; hit rate 0.49% among 310,000; CHT-expressing cells, membrane potential dye, choline EC20; hits give high values; LV-AA mutant CHT in HEK293 cells; B-score at 10 µM;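 active means initial fluorescence not abnormally high and integrated response B-score, plate-corrected, over 3 SD above library mean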
Rce1 inhib: inhibitors of yeast Ras-converting enzyme; calls only; hit rate 0.27% among 290,000; AID 2563; yeast membranes, quenched prenylated peptide cleavage fluorescence; Q03530;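 active means fall in fluorescence gain of 50% or more versus controls, with final raw signal at or below 3038400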;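 further: plate controls were neutral control wells for no effect and wells lacking membranes for full effect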
Target sequence (Q03530 whole entry, looked up): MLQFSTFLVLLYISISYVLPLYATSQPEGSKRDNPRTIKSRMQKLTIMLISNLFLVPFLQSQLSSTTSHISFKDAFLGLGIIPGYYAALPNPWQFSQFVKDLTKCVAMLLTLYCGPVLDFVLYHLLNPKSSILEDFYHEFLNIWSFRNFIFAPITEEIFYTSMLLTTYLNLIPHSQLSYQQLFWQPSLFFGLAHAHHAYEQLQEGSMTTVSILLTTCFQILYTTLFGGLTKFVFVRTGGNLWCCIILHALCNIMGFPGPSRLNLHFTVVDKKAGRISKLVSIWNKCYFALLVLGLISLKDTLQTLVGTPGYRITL
Kir21 inh: Kir2.1 (mouse) channel inhibition. P35561. HEK293-Kir2.1, FluxOR thallium flux fluorescence; hits give low values. B-score at 10 µM. hit rate 0.85% among 310,000. AID 1672;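 active means fluorescence ratio B-score at or below minus 3 SD of library scores, with starting-brightness B-score within 2 SD, cut at about -4.2 in these data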;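 further: channel flux triggered by added potassium and thallium sulfate stimulus; B-score of peak minus minimum fluorescence over baseline after thallium stimulus; more negative B-score means stronger Kir2.1 block with less thallium influx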
ANO1 activ: activates or potentiates the mouse TMEM16A chloride channel | HEK293 TMEM16A/YFP-H148Q/I152L, iodide quench fluorescence; hits give low values | AID 623877 | hit rate 0.3% among 340,000 | B-score at 10 µM;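 active means fluorescence-ratio B-score plate-corrected deviation score at least 3 library SD below zero, with starting fluorescence score within 5 deviations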;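 further: channel opened by trigger with iodide after compound preincubation; score built on the fluorescence ratio of max minus min over baseline; more negative score means more quench and so TMEM16A activation or potentiation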
ANO1 block: inhibitors of mouse TMEM16A calcium-activated chloride channel; Q8BHY3; HEK293 TMEM16A/YFP iodide influx fluorescence, ionomycin; normalized B-score (activity score, 25-100; higher = stronger inhibition) at 10 µM; hit rate 1.2% among 310,000; AID 588511;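 active means ratio plate-corrected score three or more library SD toward inhibition, starting fluorescence score within five deviations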;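 further: score derived from kinetic fluorescence span divided by baseline fluorescence per well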
CHT block conf: human CHT inhibition, confirmatory screen; shares compounds with CHT block; CHT-expressing cells, choline membrane potential dye; LV-to-AA substituted CHT, HEK293 cells; CHT activity remaining % of control (hits give low values), % at 10 µM; hit rate 70% among 2,400; AID 493221;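 active means choline transporter activity left, mean of duplicates at 10 µM, below buffer-only control mean minus 3 SD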;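 further: depolarization triggered by choline at its EC90 following an EC20 pre-addition; 0% = hemicholinium-3 full block and 100% = buffer-only control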
HEK293 MPD ctr: counter-screen for CHT inhibitors: effect in parental HEK293 cells; shares compounds with CHT block; membrane potential dye, choline response; active = decrease or increase beyond buffer ±3SD; membrane potential ratio readout (active if shifted either direction beyond buffer ±3SD; no single direction) at 10 µM; hit rate 4% among 2,400; AID 493222;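 further: parental cells lack the transporter so any hit is non-specific; ratio is peak minus trough fluorescence over baseline after EC90 choline challenge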
Active calls of the source: *; i = inactive; . = no result shown.

SMILES	CHT block	CHT allo act	Rce1 inhib	Kir21 inh	ANO1 activ	ANO1 block	CHT block conf	HEK293 MPD ctr
CCN(C(=O)COc1ccccc1C(=O)NCc1ccccc1)C1CCS(=O)(=O)C1 (configuration not stated)	.	.	.	.	i	.	.	.
CNC(=O)c1cc(NC(=O)N(CCC#N)CCN(C(=O)NC(Cc2ccccc2)C(=O)NC(CC(C)C)C(=O)NC)c2ccccc2)ccc1OC (configuration not stated)	.	.	.	.	i	.	.	.
COc1ccc(NC(C)(C)c2nnnn2-c2c(C)cccc2C)cc1	-5.4*	i	i	-0.23	i	i	59%*	i
Cc1ccc(C)c(COC(=O)CCN=C2NS(=O)(=O)c3ccccc32)c1	i	i	i	-3.1	i	i	.	.
O=[N+]([O-])c1cc(S(=O)(=O)N2CCCC2)ccc1O	i	i	i	0.11	i	i	.	.
CCn1c(SCc2nc(-c3ccc(OC)c(OC)c3)no2)nnc1-c1cccs1	-8.6*	i	i	-0.26	i	i	42%*	i
CCOC(=O)N1CCN(C(=O)c2ccc3nc(SCc4ccc(F)cc4)n(C)c3c2)CC1	-4.9*	i	i	1.2	i	i	i	i
CCCNC(=O)c1ccc(N2CCC3(CC2)CC(c2cccc(Br)c2)=NO3)c(NC(=O)c2cccc(C)c2)c1	i	i	i	-0.31	i	i	.	.
CNCc1c(OCc2ccc(F)cc2)ccc2ccccc12	-7.9*	i	i	-3.2	i	i	41%*	-13*
O=C(Cn1ncc2c3ccccc3n(Cc3ccccc3F)c2c1=O)NC1CC1	i	i	i	-0.03	i	i	.	.
Cc1cc(C(=O)COC(=O)c2ccccc2O)c(C)n1CC1CCCO1 (configuration not stated)	.	.	.	.	i	.	.	.
O=S(=O)(NCCN1CCOCC1)c1cccs1	-9.3*	i	i	1.6	i	i	i	i
c1ccc(N2CCN(Cc3ccnc4ccccc34)CC2)cc1	-11*	i	i	0.02	i	i	i	i
Cc1c(O)ccc(/C(Cc2ccc3ccccc3n2)=N\N)c1O	-5.9*	i	i	0.36	i	i	56%*	i
COc1ccc(S(=O)(=O)/N=C2/C=CC(=O)C(C)=C2C)cc1	i	i	i	0.11	i	i	.	.
CC(C)CC(=O)Nc1ccccc1N1CCN(C(=O)c2ccccc2)CC1	-5.1*	i	i	0.8	i	i	i	i
CC[C@H](CO)Nc1nc(Nc2cccc(Cl)c2)c2ncn(C(C)C)c2n1	-9*	i	i	-1.9	i	i	48%*	i
COc1cccc(NC(=O)c2cc3ccccc3o/c2=N\O)c1	-6.3*	i	i	-3.5	i	i	i	i
COc1cccc(C2C3=C(CC(C)(C)CC3=O)Nc3n[nH]c(C)c32)c1 (configuration not stated)	i	i	i	0.16	i	i	.	.
COc1ccc(Cn2cnc3c([N+](=O)[O-])c(C)c(C)cc32)cc1	-9.4*	i	i	-4.2	i	i	34%*	i
CCCCn1c(CN2CCN(c3ccccc3)CC2)nc2c1c(=O)n(C)c(=O)n2C	-9.6*	i	i	-0.23	i	i	-42%*	i
CC(C)(C)Nc1nc2cc([N+](=O)[O-])ccc2o1	i	i	i	-0.1	i	i	.	.
CC(C)(C)c1ccc(C(=O)CC(Sc2ccc(Cl)cc2)C(=O)O)cc1 (configuration not stated)	-8.4*	i	i	-1.8	i	i	6.4%*	i
Cc1ccc(C)c(Nc2c([N+](=O)[O-])cc(C(=O)N3CC(=O)Nc4ccccc43)cc2[N+](=O)[O-])c1	-5.9*	i	i	0.32	i	i	i	i
COc1ccc(C(=O)NC(C)CCc2ccccc2)c(O)c1 (configuration not stated)	i	i	i	0.03	i	i	.	.
SMILES	CHT block	CHT allo act	Rce1 inhib	Kir21 inh	ANO1 activ	ANO1 block	CHT block conf	HEK293 MPD ctr
CCN(CC)CCCNC(=O)c1cn(CC)c2ccc(S(=O)(=O)N3CCc4ccccc4C3)cc2c1=O	-12*	i	i	-1.2	i	i	15%*	i
CCc1cc2c(=O)n(CC)c(SC(C)C(=O)Nc3c(C)n(C)n(-c4ccccc4)c3=O)nc2s1 (configuration not stated)	-5.6*	i	i	0	i	i	i	i
O=C(CNC(=O)c1cccs1)OCC(=O)c1ccc([N+](=O)[O-])cc1	-5.1*	i	i	0.33	i	i	i	i
CCc1cc2c(NCc3ccco3)ncnc2s1	-6.6*	i	i	-1.6	i	i	50%*	i
CC(Sc1nc2ccccc2s1)C(=O)Nc1nnc(C(C)C)s1 (configuration not stated)	-5.3*	i	i	-0.47	i	i	i	i
CCc1ccc(S(=O)(=O)c2n[nH]n3c2nc(=O)c2ccccc23)cc1	-4.9*	i	i	2.2	i	i	8.6%*	i
CC1=NCCN1S(=O)(=O)c1ccccc1[N+](=O)[O-]	i	i	i	-0.62	i	i	.	.
Cc1nc(-c2ccc(Cl)cc2)sc1C1(C)CC(c2ccccc2)=NO1 (configuration not stated)	i	i	i	0.11	i	i	.	.
Cc1ccc(S(=O)(=O)NC(C)C(=O)Nc2ccc3c(c2)OCO3)cc1 (configuration not stated)	-9*	i	i	-1.9	i	i	i	i
Cc1ccc(NC(=S)Nc2ccc(F)cc2)cc1C	-8.8*	i	i	-0.13	i	i	65%*	i
O=C(CC1CCCCC1)NCCS(=O)(=O)N1CCN(c2ccccc2)CC1	i	i	i	1.4	i	i	.	.
NC(=O)c1cc(S(=O)(=O)NCCc2ccc(S(N)(=O)=O)cc2)cs1	i	i	i	1	i	i	.	.
CC(=O)Nc1sc2c(c1C(N)=O)CCN(Cc1ccccc1)C2	i	i	.	-0.27	i	i	.	.
Cc1cccc2sc(NNC(=O)c3ccc(S(=O)(=O)N4CCc5ccccc5C4)cc3)nc12	i	i	i	0.03	i	i	.	.
Cc1ccc(C)n1-n1c(C)nc2scc(-c3ccccc3)c2c1=O	i	i	i	-1	i	i	.	.
COc1ccc(Nc2nc(OC)nc(OC)n2)cc1	i	i	i	-0.51	i	i	.	.
CC(C)NC(=O)Cn1nc(C(F)(F)F)c2c1CCC2	i	i	i	0.41	i	i	.	.

From PubChem
